In PubChem BioAssay AID1159580 (chemical genetic matrix, 2015):
Screen size: about 5,500 compounds; about 2,000 (36%) were called active. Roughly 18% stayed inconclusive and do not appear here. No stated cut-off is given here; in the data, active means normalized growth mostly below about 0.91 (no sharp cut-off); inconclusive means no clear call, values can overlap the other calls; inactive means mostly above about 0.92. The list shows a part of the results.

Assay: chemical genetic growth profiling, strain panel (AID 1159580);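 further: tested at 20 µM; growth read once vehicle control cultures reached saturation at 30 °C; 1 = growth at the plate median or of vehicle wells; lower values mean less growth of the strain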
Details: growth OD

Measured: normalized growth

COc1cc(O)c(C(=O)/C=C/c2ccccc2)c(OC)c1
active: S. cerevisiae deletion strains, locus YAL013W, strain DEP1, hits give low values 0.897 | S. cerevisiae deletion strains, locus YBR009C, strain hhf1, hits give low values 0.846 | S. cerevisiae deletion strains, locus YBR023C, strain chs3, hits give low values 0.893 | S. cerevisiae deletion strains, locus YBR279W, strain paf1, hits give low values 0.894 | S. cerevisiae deletion strains, locus YCL011C, strain gbp2, hits give low values 0.867 | S. cerevisiae deletion strains, locus YCL016C, strain dcc1, hits give low values 0.861 | S. cerevisiae deletion strains, locus YDL074C, strain BRE1, hits give low values 0.682 | S. cerevisiae deletion strains, locus YDL134C, strain PPH21, hits give low values 0.807 | S. cerevisiae deletion strains, locus YDL192W, strain arf1, hits give low values 0.796 | S. cerevisiae deletion strains, locus YDR101C, strain arx1, hits give low values 0.857 | S. cerevisiae deletion strains, locus YDR137W, strain rgp1, hits give low values 0.717 | S. cerevisiae deletion strains, locus YDR195W, strain ref2 1.18 [resistant] | S. cerevisiae deletion strains, locus YDR318W, strain mcm21, hits give low values 0.816 | S. cerevisiae deletion strains, locus YDR392W, strain spt3, hits give low values 0.373 | S. cerevisiae deletion strains, locus YDR502C, strain sam2, hits give low values 0.819 | S. cerevisiae deletion strains, locus YER015W, strain faa2, hits give low values 0.89 | S. cerevisiae deletion strains, locus YER110C, hits give low values 0.863 | S. cerevisiae deletion strains, locus YER155C, strain BEM2 (second series), hits give low values 0.807 | S. cerevisiae deletion strains, locus YER155C, strain BEM2, hits give low values 0.625 | S. cerevisiae deletion strains, locus YGL086W, strain mad1, hits give low values 0.794 | S. cerevisiae deletion strains, locus YGL240W, strain doc1, hits give low values 0.819 | S. cerevisiae deletion strains, locus YGL248W, strain PDE1, hits give low values 0.8 | S. cerevisiae deletion strains, locus YGL253W, strain hxk2, hits give low values 0.85 | S. cerevisiae deletion strains, locus YGR135W, strain pre9, hits give low values 0.83 | S. cerevisiae deletion strains, locus YGR229C, strain SMI1, hits give low values 0.681 | S. cerevisiae deletion strains, locus YGR252W, strain gcn5, hits give low values 0.667 | S. cerevisiae deletion strains, locus YHR079C, strain IRE1 (second series), hits give low values 0.909 | S. cerevisiae deletion strains, locus YHR094C, strain hxt1, hits give low values 0.917 | S. cerevisiae deletion strains, locus YHR129C, strain ARP1, hits give low values 0.857 | S. cerevisiae deletion strains, locus YHR142W, strain chs7, hits give low values 0.791 | S. cerevisiae deletion strains, locus YHR200W, strain rpn10, hits give low values 0.891 | S. cerevisiae deletion strains, locus YIR030C, strain dcg1, hits give low values 0.898 | S. cerevisiae deletion strains, locus YJL095W, strain BCK1, hits give low values 0.574 | S. cerevisiae deletion strains, locus YJL129C, strain trk1, hits give low values 0.779 | S. cerevisiae deletion strains, locus YJL164C, strain tpk1, hits give low values 0.858 | S. cerevisiae deletion strains, locus YJL166W, strain qcr8, hits give low values 0.792 | S. cerevisiae deletion strains, locus YJL187C, strain SWE1 (second series), hits give low values 0.866 | S. cerevisiae deletion strains, locus YKL068W, hits give low values 0.934 | S. cerevisiae deletion strains, locus YKL160W, strain elf1, hits give low values 0.852 | S. cerevisiae deletion strains, locus YKR001C, strain vps1, hits give low values 0.642 | S. cerevisiae deletion strains, locus YLL001W, strain dnm1, hits give low values 0.899 | S. cerevisiae deletion strains, locus YLR027C, strain aat2, hits give low values 0.859 | S. cerevisiae deletion strains, locus YLR039C, strain RIC1, hits give low values 0.674 | S. cerevisiae deletion strains, locus YLR058C, strain SHM2, hits give low values 0.848 | S. cerevisiae deletion strains, locus YLR102C, strain apc9, hits give low values 0.922 | S. cerevisiae deletion strains, locus YLR221C, strain rsa3, hits give low values 0.844 | S. cerevisiae deletion strains, locus YLR258W, strain gsy2, hits give low values 0.907 | S. cerevisiae deletion strains, locus YLR262C, strain YPT6 (second series), hits give low values 0.774 | S. cerevisiae deletion strains, locus YLR268W, strain sec22, hits give low values 0.804 | S. cerevisiae deletion strains, locus YLR320W, strain mms22, hits give low values 0.748 | S. cerevisiae deletion strains, locus YLR371W, strain rom2, hits give low values 0.8 | S. cerevisiae deletion strains, locus YLR418C, strain cdc73, hits give low values 0.41 | S. cerevisiae deletion strains, locus YML032C, strain rad52, hits give low values 0.826 | S. cerevisiae deletion strains, locus YML120C, strain ndi1, hits give low values 0.866 | S. cerevisiae deletion strains, locus YML124C, strain tub3, hits give low values 0.923 | S. cerevisiae deletion strains, locus YMR078C, strain ctf18, hits give low values 0.898 | S. cerevisiae deletion strains, locus YMR205C, strain PFK2, hits give low values 0.805 | S. cerevisiae deletion strains, locus YMR223W, strain ubp8, hits give low values 0.87 | S. cerevisiae deletion strains, locus YMR307W, strain GAS1, hits give low values 0.502 | S. cerevisiae deletion strains, locus YNL071W, strain lat1, hits give low values 0.503 | S. cerevisiae deletion strains, locus YNL233W, strain BNI4, hits give low values 0.766 | S. cerevisiae deletion strains, locus YNL298W, strain CLA4, hits give low values 0.879 | S. cerevisiae deletion strains, locus YNL307C, strain MCK1, hits give low values 0.301 | S. cerevisiae deletion strains, locus YOL147C, strain pex11, hits give low values 0.739 | S. cerevisiae deletion strains, locus YOR070C, strain gyp1, hits give low values 0.897 | S. cerevisiae deletion strains, locus YOR083W, strain WHI5, hits give low values 0.852 | S. cerevisiae deletion strains, locus YOR106W, strain vam3, hits give low values 0.802 | S. cerevisiae deletion strains, locus YOR136W, strain idh2, hits give low values 0.907 | S. cerevisiae deletion strains, locus YOR144C, strain elg1, hits give low values 0.878 | S. cerevisiae deletion strains, locus YOR184W, strain ser1, hits give low values 0.602 | S. cerevisiae deletion strains, locus YOR265W, strain rbl2, hits give low values 0.903 | S. cerevisiae deletion strains, locus YOR290C, strain snf2, hits give low values 0.853 | S. cerevisiae deletion strains, locus YPL051W, strain arl3, hits give low values 0.82 | S. cerevisiae deletion strains, locus YPL078C, strain atp4, hits give low values 0.864 | S. cerevisiae deletion strains, locus YPL106C, strain sse1, hits give low values 0.772 | S. cerevisiae deletion strains, locus YPL240C, strain hsp82, hits give low values 0.919 | S. cerevisiae deletion strains, locus YPR119W, strain clb2, hits give low values 0.921 | S. cerevisiae deletion strains, locus YPR163C, strain tif3, hits give low values 0.605 | S. cerevisiae deletion strains, locus YPR167C, strain met16, hits give low values 0.869 | S. cerevisiae deletion strains, strain wtn01, hits give low values 0.816
inactive: S. cerevisiae deletion strains, locus YAL021C, strain ccr4, hits give low values 0.998 | S. cerevisiae deletion strains, locus YAL026C, strain drs2, hits give low values 0.945 | S. cerevisiae deletion strains, locus YAL030W, strain snc1, hits give low values 0.941 | S. cerevisiae deletion strains, locus YBL061C, strain skt5, hits give low values 0.928 | S. cerevisiae deletion strains, locus YBR021W, strain FUR4, hits give low values 0.895 | S. cerevisiae deletion strains, locus YBR171W, strain sec66, hits give low values 0.957 | S. cerevisiae deletion strains, locus YBR229C, strain ROT2, hits give low values 0.942 | S. cerevisiae deletion strains, locus YBR231C, strain swc5, hits give low values 0.917 | S. cerevisiae deletion strains, locus YCL029C, strain bik1, hits give low values 0.923 | S. cerevisiae deletion strains, locus YCL061C, strain MRC1, hits give low values 0.922 | S. cerevisiae deletion strains, locus YCL069W, strain vba3, hits give low values 0.946 | S. cerevisiae deletion strains, locus YCR088W, strain abp1, hits give low values 0.96 | S. cerevisiae deletion strains, locus YDL005C, strain med2, hits give low values 0.98 | S. cerevisiae deletion strains, locus YDL035C, strain GPR1, hits give low values 0.907 | S. cerevisiae deletion strains, locus YDL040C, strain nat1, hits give low values 0.937 | S. cerevisiae deletion strains, locus YDL101C, strain DUN1, hits give low values 0.916 | S. cerevisiae deletion strains, locus YDL185W, strain tfp1, hits give low values 0.945 | S. cerevisiae deletion strains, locus YDR001C, strain nth1, hits give low values 0.947 | S. cerevisiae deletion strains, locus YDR069C, strain doa4, hits give low values 0.963 | S. cerevisiae deletion strains, locus YDR159W, strain sac3, hits give low values 0.975 | S. cerevisiae deletion strains, locus YDR162C, strain NBP2, hits give low values 0.947 | S. cerevisiae deletion strains, locus YDR297W, strain sur2, hits give low values 0.947 | S. cerevisiae deletion strains, locus YDR334W, strain swr1, hits give low values 0.972 | S. cerevisiae deletion strains, locus YDR335W, strain msn5, hits give low values 0.949 | S. cerevisiae deletion strains, locus YDR388W, hits give low values 0.932 | S. cerevisiae deletion strains, locus YEL003W, strain gim4, hits give low values 0.914 | S. cerevisiae deletion strains, locus YEL037C, strain rad23, hits give low values 0.948 | S. cerevisiae deletion strains, locus YEL061C, strain CIN8 (second series), hits give low values 0.966 | S. cerevisiae deletion strains, locus YER016W, strain bim1, hits give low values 0.945 | S. cerevisiae deletion strains, locus YER111C, strain swi4, hits give low values 0.987 | S. cerevisiae deletion strains, locus YER167W, strain BCK2, hits give low values 0.95 | S. cerevisiae deletion strains, locus YFR010W, strain ubp6, hits give low values 0.944 | S. cerevisiae deletion strains, locus YGL078C, strain dbp3, hits give low values 0.943 | S. cerevisiae deletion strains, locus YGL167C, strain pmr1, hits give low values 0.921 | S. cerevisiae deletion strains, locus YGL173C, strain kem1, hits give low values 0.921 | S. cerevisiae deletion strains, locus YGL227W, strain vid30, hits give low values 0.968 | S. cerevisiae deletion strains, locus YHR013C, strain ard1, hits give low values 1.01 | S. cerevisiae deletion strains, locus YHR027C, strain rpn1, hits give low values 0.942 | S. cerevisiae deletion strains, locus YHR030C, strain SLT2, hits give low values 0.924 | S. cerevisiae deletion strains, locus YIL066C, strain RNR3, hits give low values 0.867 | S. cerevisiae deletion strains, locus YIL073C, strain SPO22, hits give low values 0.733 | S. cerevisiae deletion strains, locus YIL125W, strain kgd1, hits give low values 0.944 | S. cerevisiae deletion strains, locus YJL092W, strain hpr5, hits give low values 0.945 | S. cerevisiae deletion strains, locus YJL095W, strain BCK1 (second series), hits give low values 0.945 | S. cerevisiae deletion strains, locus YJL115W, strain asf1, hits give low values 0.979 | S. cerevisiae deletion strains, locus YJL134W, strain LCB3, hits give low values 0.953 | S. cerevisiae deletion strains, locus YJL154C, strain vps35, hits give low values 0.975 | S. cerevisiae deletion strains, locus YJL168C, strain set2, hits give low values 0.943 | S. cerevisiae deletion strains, locus YKL009W, strain mrt4, hits give low values 0.89 | S. cerevisiae deletion strains, locus YKL085W, strain MDH1 (second series), hits give low values 0.952 | S. cerevisiae deletion strains, locus YKL085W, strain MDH1, hits give low values 0.952 | S. cerevisiae deletion strains, locus YKL190W, strain CNB1, hits give low values 0.953 | S. cerevisiae deletion strains, locus YKR026C, strain gcn3, hits give low values 0.95 | S. cerevisiae deletion strains, locus YKR091W, strain srl3, hits give low values 0.942 | S. cerevisiae deletion strains, locus YLL026W, hits give low values 0.937 | S. cerevisiae deletion strains, locus YLL041C, strain sdh2, hits give low values 0.943 | S. cerevisiae deletion strains, locus YLR262C, strain YPT6, hits give low values 0.708 | S. cerevisiae deletion strains, locus YLR342W, strain FKS1 (second series), hits give low values 0.876 | S. cerevisiae deletion strains, locus YLR342W, strain FKS1, hits give low values 0.93 | S. cerevisiae deletion strains, locus YLR357W, strain rsc2, hits give low values 1.01 | S. cerevisiae deletion strains, locus YLR370C, strain arc18, hits give low values 0.943 | S. cerevisiae deletion strains, locus YLR384C, strain iki3, hits give low values 0.947 | S. cerevisiae deletion strains, locus YML016C, strain PPZ1, hits give low values 0.931 | S. cerevisiae deletion strains, locus YMR058W, strain fet3, hits give low values 0.918 | S. cerevisiae deletion strains, locus YMR125W, strain sto1, hits give low values 0.893 | S. cerevisiae deletion strains, locus YMR129W, hits give low values 0.937 | S. cerevisiae deletion strains, locus YMR231W, strain pep5, hits give low values 0.967 | S. cerevisiae deletion strains, locus YNL067W, strain RPL9B, hits give low values 0.925 | S. cerevisiae deletion strains, locus YNL128W, strain TEP1, hits give low values 0.95 | S. cerevisiae deletion strains, locus YNL209W, strain ssb2, hits give low values 0.95 | S. cerevisiae deletion strains, locus YNL248C, strain rpa49, hits give low values 0.951 | S. cerevisiae deletion strains, locus YNL250W, strain rad50, hits give low values 0.979 | S. cerevisiae deletion strains, locus YNL271C, strain bni1, hits give low values 0.953 | S. cerevisiae deletion strains, locus YNL322C, strain KRE1 (second series), hits give low values 0.947 | S. cerevisiae deletion strains, locus YNL322C, strain KRE1, hits give low values 0.948 | S. cerevisiae deletion strains, locus YNR049C, strain mso1, hits give low values 0.964 | S. cerevisiae deletion strains, locus YNR052C, strain pop2, hits give low values 0.946 | S. cerevisiae deletion strains, locus YOL006C, strain TOP1, hits give low values 0.733 | S. cerevisiae deletion strains, locus YOL012C, strain htz1 1.12 | S. cerevisiae deletion strains, locus YOR001W, strain rrp6, hits give low values 0.894 | S. cerevisiae deletion strains, locus YOR061W, strain CKA2, hits give low values 0.957 | S. cerevisiae deletion strains, locus YOR069W, strain VPS5, hits give low values 0.94 | S. cerevisiae deletion strains, locus YOR080W, strain dia2, hits give low values 0.966 | S. cerevisiae deletion strains, locus YOR270C, strain vph1, hits give low values 0.811 | S. cerevisiae deletion strains, locus YOR316C, strain cot1, hits give low values 0.931 | S. cerevisiae deletion strains, locus YPR141C, strain kar3, hits give low values 0.96 | S. cerevisiae strains, strain wild type, hits give low values 0.905
